About 8,800 targets were measured; listed, in parts, are those with a hit and a random draw of the rest. About 0.5% of all pairs of compound and target were hits.
Key:
Test in all cases: log2 fold change, soluble protein after heating vs DMSO (PISA); higher = thermal stabilisation; K562 lysate, 10 uM; active = over 0.2 and 3.5 SD of the protein, either way, in both replicates (recomputed)
[1] = compound: CCCS(=O)(=O)Nc1ccc(F)c(C(=O)c2c[nH]c3ncc(-c4ccc(Cl)cc4)cc23)c1F [vemurafenib]
Method in brief: (§1)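 The values are log-two fold changes in thermal stability compared with solvent controls and come from duplicates. They were obtained by TMTpro 16plex LC-MS/MS, with channel sums equalised, on the supernatant after 21,000xg for 90 min. That supernatant came from crude K562 extract at 1 mg/mL protein treated with 10 μM compound for 30 min, heated for 3 min across 48°C-58°C, pooled and brought to 0.5% NP-40 at 4°C.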

[2] = compound: CCCS(=O)(=O)Nc1ccc(F)c(C(=O)c2c[nH]c3ncc(Cl)cc23)c1F
Method in brief: as §1

[3] = compound: CCN(CCCOc1ccc2c(Nc3cc(CC(=O)Nc4cccc(F)c4)[nH]n3)ncnc2c1)CCOP(=O)(O)O [barasertib]
Method in brief: as §1

[4] = compound: CC[C@@H]1C(=O)N(C)c2cnc(Nc3ccc(C(=O)NC4CCN(C)CC4)cc3OC)nc2N1C1CCCC1
Method in brief: as §1

[5] = compound: CC[C@@H]1C(=O)N(C)c2cnc(Nc3ccc(C(=O)N[C@H]4CC[C@H](N5CCN(CC6CC6)CC5)CC4)cc3OC)nc2N1C(C)C [volasertib]
Method in brief: as §1

[6] = compound: CCn1c(C(=O)N(C2CC2)C2CC2)cc2c3c(ncn3C)c(Nc3cc(C)n(C)n3)nc21
Method in brief: as §1

[7] = compound: CCn1cc(-c2ccnc3[nH]c(-c4cccc(CN(C)C)c4)cc23)c(-c2ccc(NC(=O)N(C)C)cc2)n1
Method in brief: as §1

[8] = compound: CN1CCC(CNc2ccc3ncc(-c4cccc(OC(F)(F)F)c4)n3n2)CC1
Method in brief: as §1

[9] = compound: CN1CCN(CCOc2cc(OC3CCOCC3)c3c(Nc4c(Cl)ccc5c4OCO5)ncnc3c2)CC1 [saracatinib]
Method in brief: as §1

[10] = compound: CN1CCN(c2nc(C3=C(c4c[nH]c5ccccc45)C(=O)NC3=O)c3ccccc3n2)CC1 [sotrastaurin]
Method in brief: as §1

[11] = compound: CN1CC[C@H](c2c(O)cc(O)c3c(=O)cc(-c4ccccc4Cl)oc23)[C@H](O)C1 [alvocidib]
Method in brief: as §1

[12] = compound: CN1CCc2c(c3ccccc3n2Cc2ccc(C(=O)NO)cc2)C1 [Tubastatin A]
Method in brief: as §1

[13] = compound: CNC(=O)C1=CC=CC=C1NC2=NC(=NC=C2Cl)NC3=C(C=C(C=C3)N4CCOCC4)OC
Method in brief: as §1

[14] = compound: CNC(=O)c1ccc(Nc2ncc(C(F)(F)F)c(NCc3nccnc3N(C)S(C)(=O)=O)n2)cc1 [defactinib]
Method in brief: as §1

[15] = compound: CNc1nc(-c2ccc3c(N)n[nH]c3c2)cc(N2C[C@@H](C(=O)NC3CCCCC3)CC[C@H]2C)n1
Method in brief: as §1

[16] = compound: COC(=O)N[C@@H](C)CNc1nccc(-c2cn(C(C)C)nc2-c2cc(Cl)cc(NS(C)(=O)=O)c2F)n1 [encorafenib]
Method in brief: as §1

[17] = compound: COC(=O)[C@H](CCSC)NC(=O)C1=C(C=C(C=C1)NC[C@H](CS)N)C2=CC=CC=C2
Method in brief: as §1

[18] = compound: COc1cc(Nc2ncc3c(n2)-c2ccc(Cl)cc2C(c2c(F)cccc2OC)=NC3)ccc1C(=O)O [alisertib]
Method in brief: as §1

[19] = compound: COc1cc2nc(-c3cc(F)ccc3O)nc(N[C@@H]3CNC[C@H]3C(C)(C)O)c2cc1OC
Method in brief: as §1

[20] = compound: COc1cc2ncnc(Nc3ccc(F)c(Cl)c3)c2cc1OCCCN1CCOCC1 [gefitinib]
Method in brief: as §1

Measured: log2 fold change

THOC5 (UniProt Q13769)
UniProt Q13769, sequence (Q13769 whole entry, looked up): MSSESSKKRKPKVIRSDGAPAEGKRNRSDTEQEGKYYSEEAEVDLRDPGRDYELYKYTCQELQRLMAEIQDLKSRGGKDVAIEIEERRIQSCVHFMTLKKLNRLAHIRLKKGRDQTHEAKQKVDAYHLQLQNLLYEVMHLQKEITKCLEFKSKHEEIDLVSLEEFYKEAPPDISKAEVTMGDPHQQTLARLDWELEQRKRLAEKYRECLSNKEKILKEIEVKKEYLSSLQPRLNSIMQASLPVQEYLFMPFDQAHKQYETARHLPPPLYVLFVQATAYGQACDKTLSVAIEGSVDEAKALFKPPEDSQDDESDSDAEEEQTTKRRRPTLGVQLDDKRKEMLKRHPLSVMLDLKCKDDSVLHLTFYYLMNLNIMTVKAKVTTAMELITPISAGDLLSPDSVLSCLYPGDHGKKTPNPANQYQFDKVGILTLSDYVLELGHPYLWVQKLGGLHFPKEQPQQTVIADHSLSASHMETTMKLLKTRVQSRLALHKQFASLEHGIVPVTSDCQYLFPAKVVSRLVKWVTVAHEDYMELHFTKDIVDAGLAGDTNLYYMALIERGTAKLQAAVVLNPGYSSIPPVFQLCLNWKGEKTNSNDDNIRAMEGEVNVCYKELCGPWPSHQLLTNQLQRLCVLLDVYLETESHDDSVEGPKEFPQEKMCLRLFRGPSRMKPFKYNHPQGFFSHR
inactive: [1] 0.005 | [2] 0.013 | [3] -0.023 | [4] -0.031 | [5] -0.008 | [6] 0.008 | [7] 0.02 | [8] -0.008 | [9] 0.024 | [10] 0.013 | [11] -0.027 | [12] -0.025 | [13] -0.021 | [14] -0.008 | [15] -0.016 | [16] 0.005 | [17] 0.062 | [18] 0.059 | [19] 0.006 | [20] -0.018

TBC1D8B (UniProt Q0IIM8)
UniProt Q0IIM8, sequence (Q0IIM8 whole entry, looked up): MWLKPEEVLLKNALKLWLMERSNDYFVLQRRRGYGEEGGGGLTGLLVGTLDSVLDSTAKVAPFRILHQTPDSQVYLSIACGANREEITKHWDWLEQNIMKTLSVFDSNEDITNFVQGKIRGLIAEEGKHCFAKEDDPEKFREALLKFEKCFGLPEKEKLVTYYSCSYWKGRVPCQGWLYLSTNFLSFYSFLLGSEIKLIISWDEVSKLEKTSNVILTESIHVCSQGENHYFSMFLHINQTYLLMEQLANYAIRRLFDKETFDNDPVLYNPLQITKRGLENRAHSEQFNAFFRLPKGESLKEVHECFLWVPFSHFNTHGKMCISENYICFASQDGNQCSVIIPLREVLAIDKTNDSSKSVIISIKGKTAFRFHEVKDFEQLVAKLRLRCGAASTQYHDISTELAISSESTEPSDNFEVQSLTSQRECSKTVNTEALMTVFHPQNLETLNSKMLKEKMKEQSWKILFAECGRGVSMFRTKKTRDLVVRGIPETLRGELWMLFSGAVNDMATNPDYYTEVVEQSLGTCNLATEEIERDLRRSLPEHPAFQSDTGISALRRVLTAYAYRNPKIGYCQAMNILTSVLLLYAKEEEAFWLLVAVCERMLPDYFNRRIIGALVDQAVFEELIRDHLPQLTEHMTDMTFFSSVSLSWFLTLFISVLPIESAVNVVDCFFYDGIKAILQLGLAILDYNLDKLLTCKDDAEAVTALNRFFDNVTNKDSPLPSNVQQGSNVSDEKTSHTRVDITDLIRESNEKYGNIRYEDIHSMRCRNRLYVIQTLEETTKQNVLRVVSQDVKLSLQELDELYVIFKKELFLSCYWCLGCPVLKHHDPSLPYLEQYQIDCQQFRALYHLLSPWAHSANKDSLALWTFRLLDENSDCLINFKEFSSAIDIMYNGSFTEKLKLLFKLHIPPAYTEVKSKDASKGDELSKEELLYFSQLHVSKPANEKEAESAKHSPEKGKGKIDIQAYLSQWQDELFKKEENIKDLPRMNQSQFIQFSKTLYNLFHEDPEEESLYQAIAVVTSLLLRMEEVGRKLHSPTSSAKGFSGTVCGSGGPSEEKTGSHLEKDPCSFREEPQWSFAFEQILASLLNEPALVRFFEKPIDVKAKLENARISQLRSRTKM
active: [7] -0.308
inactive: [1] -0.007 | [2] -0.025 | [3] 0.108 | [4] 0.096 | [5] 0.072 | [6] -0.024 | [8] 0.192 | [9] -0.047 | [10] -0.042 | [11] -0.134 | [12] 0.051 | [13] -0.017 | [14] -0.057 | [15] 0.078 | [16] -0.032 | [17] 0.033 | [18] 0.11 | [19] 0.026 | [20] 0.008

TSFM (UniProt P43897)
UniProt P43897, sequence (P43897 whole entry, looked up): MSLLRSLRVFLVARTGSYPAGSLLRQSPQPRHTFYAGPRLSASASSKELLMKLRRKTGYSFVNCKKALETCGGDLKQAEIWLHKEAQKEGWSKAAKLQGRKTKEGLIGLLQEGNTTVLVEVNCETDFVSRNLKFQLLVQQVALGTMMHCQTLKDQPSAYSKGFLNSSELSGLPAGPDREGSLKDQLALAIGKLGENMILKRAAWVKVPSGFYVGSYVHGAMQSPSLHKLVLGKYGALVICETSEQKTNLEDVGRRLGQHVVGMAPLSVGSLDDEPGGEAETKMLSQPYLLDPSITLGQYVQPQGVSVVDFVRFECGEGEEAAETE
inactive: [1] -0.007 | [2] 0.005 | [3] 0.031 | [4] -0.041 | [5] -0.089 | [6] 0.006 | [7] 0.081 | [8] -0.05 | [9] -0.014 | [10] -0.012 | [11] 0.036 | [12] -0.088 | [13] 0.017 | [14] 0.015 | [15] 0.01 | [16] -0.017 | [17] 0.13 | [18] -0.021 | [19] 0.017 | [20] 0.018

TDRKH (UniProt Q9Y2W6)
UniProt Q9Y2W6, sequence (Q9Y2W6 whole entry, looked up): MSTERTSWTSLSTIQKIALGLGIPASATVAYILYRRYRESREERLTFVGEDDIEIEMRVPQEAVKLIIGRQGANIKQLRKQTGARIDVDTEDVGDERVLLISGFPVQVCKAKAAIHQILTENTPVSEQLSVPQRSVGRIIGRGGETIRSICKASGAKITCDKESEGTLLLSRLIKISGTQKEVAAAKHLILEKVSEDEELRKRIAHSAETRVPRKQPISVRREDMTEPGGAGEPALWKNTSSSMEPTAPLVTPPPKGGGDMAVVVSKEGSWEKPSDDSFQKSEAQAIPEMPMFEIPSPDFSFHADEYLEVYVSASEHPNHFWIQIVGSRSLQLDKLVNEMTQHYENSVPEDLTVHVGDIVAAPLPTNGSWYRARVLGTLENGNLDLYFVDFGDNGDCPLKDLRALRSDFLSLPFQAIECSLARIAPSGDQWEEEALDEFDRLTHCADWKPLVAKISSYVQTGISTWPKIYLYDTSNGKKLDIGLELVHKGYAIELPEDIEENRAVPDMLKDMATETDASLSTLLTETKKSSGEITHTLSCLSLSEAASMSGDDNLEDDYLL
inactive: [1] 0.07 | [2] 0.055 | [3] 0.031 | [4] -0.195 | [5] -0.052 | [6] -0.003 | [7] -0.095 | [8] 0.058 | [9] -0.004 | [10] -0.039 | [11] -0.017 | [12] -0.064 | [13] 0.019 | [14] 0.033 | [15] 0.042 | [16] 0.007 | [17] 0.008 | [18] -0.049 | [19] 0.04 | [20] 0.001

TTL (UniProt Q8NG68)
UniProt Q8NG68, sequence (Q8NG68 whole entry, looked up): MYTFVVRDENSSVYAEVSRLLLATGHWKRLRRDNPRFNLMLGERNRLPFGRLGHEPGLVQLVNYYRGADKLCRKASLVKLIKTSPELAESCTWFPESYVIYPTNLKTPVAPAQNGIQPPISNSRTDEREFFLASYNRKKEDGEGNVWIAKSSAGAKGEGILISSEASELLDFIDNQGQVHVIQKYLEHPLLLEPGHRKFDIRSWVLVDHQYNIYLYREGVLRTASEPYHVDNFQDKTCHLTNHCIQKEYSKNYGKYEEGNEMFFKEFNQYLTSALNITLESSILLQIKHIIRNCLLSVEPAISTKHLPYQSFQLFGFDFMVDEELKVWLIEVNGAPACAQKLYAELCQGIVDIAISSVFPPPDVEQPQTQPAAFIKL
inactive: [1] -0.066 | [2] 0.053 | [3] 0 | [4] -0.231 | [5] -0.116 | [6] 0.021 | [7] 0.009 | [8] -0.044 | [9] -0.068 | [10] 0.078 | [11] 0.112 | [12] -0.143 | [13] 0.015 | [14] -0.065 | [15] 0.001 | [16] 0.079 | [17] 0.144 | [18] -0.027 | [19] 0.019 | [20] 0.112

TXNRD2 (UniProt Q9NNW7)
UniProt Q9NNW7, sequence (Q9NNW7 whole entry, looked up): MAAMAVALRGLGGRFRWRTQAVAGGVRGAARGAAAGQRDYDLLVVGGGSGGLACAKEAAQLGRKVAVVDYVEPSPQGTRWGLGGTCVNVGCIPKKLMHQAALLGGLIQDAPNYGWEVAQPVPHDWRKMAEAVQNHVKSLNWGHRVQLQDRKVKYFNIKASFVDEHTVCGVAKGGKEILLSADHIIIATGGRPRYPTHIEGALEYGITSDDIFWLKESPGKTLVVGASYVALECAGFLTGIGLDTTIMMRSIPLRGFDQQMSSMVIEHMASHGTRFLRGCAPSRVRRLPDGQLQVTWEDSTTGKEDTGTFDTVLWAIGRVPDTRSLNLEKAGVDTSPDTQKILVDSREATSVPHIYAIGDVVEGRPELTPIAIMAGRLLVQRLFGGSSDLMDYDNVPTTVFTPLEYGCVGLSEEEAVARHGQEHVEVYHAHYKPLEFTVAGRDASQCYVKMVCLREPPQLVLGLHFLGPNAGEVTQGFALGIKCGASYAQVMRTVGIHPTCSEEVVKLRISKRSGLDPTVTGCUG
inactive: [1] -0.004 | [2] 0.036 | [3] -0.047 | [4] 0.023 | [5] -0.005 | [6] -0.008 | [7] -0.031 | [8] 0.082 | [9] 0 | [10] -0.021 | [11] -0.006 | [12] 0.021 | [13] 0.018 | [14] 0.015 | [15] 0.007 | [16] 0.039 | [17] -0.034 | [18] 0 | [19] 0.008 | [20] -0.064

TUBB1 (UniProt Q9H4B7)
UniProt Q9H4B7, sequence (Q9H4B7 whole entry, looked up): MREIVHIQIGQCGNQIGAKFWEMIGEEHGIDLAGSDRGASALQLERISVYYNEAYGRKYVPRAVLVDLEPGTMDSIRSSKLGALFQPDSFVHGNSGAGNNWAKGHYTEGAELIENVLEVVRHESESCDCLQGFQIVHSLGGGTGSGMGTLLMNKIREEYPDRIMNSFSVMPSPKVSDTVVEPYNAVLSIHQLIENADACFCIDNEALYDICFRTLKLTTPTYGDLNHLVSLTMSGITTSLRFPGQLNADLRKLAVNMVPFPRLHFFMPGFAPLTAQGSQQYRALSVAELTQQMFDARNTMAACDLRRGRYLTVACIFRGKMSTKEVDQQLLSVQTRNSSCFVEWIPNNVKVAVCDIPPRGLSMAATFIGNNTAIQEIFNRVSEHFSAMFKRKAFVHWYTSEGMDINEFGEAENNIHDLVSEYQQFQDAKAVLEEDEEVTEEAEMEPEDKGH
inactive: [1] -0.039 | [2] 0.011 | [3] 0.002 | [4] -0.025 | [5] -0.087 | [6] 0.034 | [7] 0.15 | [8] -0.025 | [9] -0.002 | [10] -0.045 | [11] 0.026 | [12] -0.059 | [13] 0.021 | [14] 0.07 | [15] -0.005 | [16] -0.015 | [17] 0.071 | [18] -0.013 | [19] -0.034 | [20] -0.047

TPM1 (UniProt H7BYY1)
inactive: [1] -0.001 | [2] -0.024 | [3] -0.031 | [4] 0.052 | [5] 0.043 | [6] -0.003 | [7] 0.092 | [9] 0.009 | [10] 0.015 | [11] 0.027 | [12] 0.092 | [13] 0.007 | [14] 0 | [15] 0.022 | [16] 0.056 | [17] -0.023 | [18] -0.048 | [19] -0.04 | [20] 0.076
active: [8] -0.205
